# Laboratory results taken from PubChem BioAssay AID651871 (Sanford-Burnham Center for Chemical Genomics, 2012).
# Several values for one entry are separate records, joined by “and”; a condition that tells them apart may be missing. Equal values may be shown once.
# System: HL-1
# Assay: protection of cardiomyocytes from stress damage, SAR follow-up, cell-based, panel, H9c2 and HL-1, ATP luminescence, set 2 (AID 651871);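 further: cells exposed to stressor for 2 h before ATP readout; reference of the scale not given here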
# Conditions: H9c2/HL-1 cardiomyocytes, 2-deoxyglucose stress, with 2-deoxyglucose, run 16, at 19.8 µM (top of the series)
smiles,measurement,value
COc1ccc2c(c1OC)C(=O)N1c3ccccc3C(=O)N(Cc3cccc(Cl)c3Cl)C21 (stereo unspecified),activity (protection/inhibition),50.9% and 45%
